According to PubChem BioAssay (NCATS):
Results filed as inconclusive are left out. Values without a mark were called inactive. Calls of active or inactive are those of the source. The call rests on the fitted dose curve; in most records, active means well fitted cell-killing curve with a large enough effect; inconclusive means small, poorly fitted or top-dose-only effect; inactive means flat fitted curve, though single readings scatter.

test: Quantitative highthroughput screen to assess conditional lethalithy of NOMO1 cells grown in RPMI1640 with untreated serum (RPMI+s) (AID 1963876); details: NOMO1 AML cells in RPMI+serum, CellTiter-Glo viability, 48 h; series mostly up to 45.8 µM; viability: at the top concentration; further: nearly all actives have a fitted effect of over 35% in size
Description: Assay Provider: Jason Cantor Ph.D.
Department of Biochemistry
University of Wisconsin-Madison, Madison, WI, USA
Chemical screening studies have identified drug sensitivities across hundreds of cancer cell lines but most putative therapeutics fail to translate. Discovery and development of drug candidates in models that more accurately reflect nutrient levels in human blood is a major challenge. Here we performed high-throughput screens in conventional versus Human Plasma-Like Medium (HPLM) to identify compounds that were "missed" when screening using the artificial culture condition. Sets of conditional anticancer compounds spanned phases of clinical development and included non-oncology drugs were assessed. […] We also traced conditional phenotypes for several chemotherapeutics to availability of HPLM-specific metabolites and confirmed others for compounds whose reported targets are encoded by nonessential genes. Our findings establish generalizable strategies for exploiting conditional lethality in HPLM to reveal therapeutic candidates and mechanisms of action in cancer cells.
Described herein are the results of each viability screens against three cell lines: NOMO1 (an acute myeloid leukemia cell line); P12-Ichikawa (a T-cell acute lymphoblastic leukemia); and SEM (a B-cell ALL). Each assay was screened using 3 different cell culture media: homemade human plasma-Like medium with 10% dialyzed fetal bovine serum (HPLM+ds); RPMI1640 with 10% untreated FBS and 5mM glucose (RPMI+s); and RPMI1640 with 10% dialyzed fetal bovine serum and 5 mM glucose (RPMI+ds).
PROTOCOL TABLE (as described by Inglese J, Shamu CE and Guy RK. 2007)
SEQUENCE No. (e.g., 1, 2, 3, etc.); […] (e.g., Cells, Incubation, Reagent, etc.); VALUE and DESCRIPTION.
1; Cells; 5 uL; white, solid bottom 1536-well Greiner assay plate.
2; Compounds; 23 nL; Kalypsis pin tool (Wako USA) equipped with a 1536-well pin head to transfer to the assay plates.
3; Incubation; 48 hours; 37C incubation.
4; Reagent; 3 uL; CellTiter Glo (Promega).
5; Incubation; 5 min, room temperature
6; Detection; Luminescence, Viewlux PerkinElmer.
NOTES (numbers refer to Sequence numbers above)
1. Briefly, 5 ul of cell reagent was dispensed using a Multidrop Combi Dispenser. The NOMO1 and SEM cells were plated at 500 cells/well and the P12-Ichikawa line at 1000 cells/well.
2. After seeding the cells, 23 nL of MIPE 4.1 library compounds (in DMSO) were added to each plate using a Kalypsys 1536 Pintool dispenser. Bortezomib at final concentration of […] and DMSO were added to each plate as positive and negative controls respectively. For each screen, MIPE 4.1 compounds were added over an eleven-point concentration range […] in 3-fold dilutions.
3. Each plate was covered with a stainless steel gasketed lid to prevent evaporation and incubated for 48 hour at 37C, 95% relative humidity, and 5% CO2.
4-5. Three microliter CellTilter-GloTM luminescent substrate mix (Promega) reagent was added to the assay plate and incubated at room temperature for 5 min.
6. The luminescence signal was measured using a ViewLux (PerkinElmer) multiplate reader with a 2 second exposure time per plate. Data for each compound were normalized as percent viability such that measurements for DMSO and the empty well controls in each plate were defined as 100% and 0%, respectively.
Potency means the concentration at half of the fitted maximal effect.

SMILES	viability [%]	Potency
N=C1SC(=Cc2ccc(-c3ccc4c(c3)C(=O)NC4=O)o2)C(=O)N1c1ccc(Br)cc1	93.5	–
Cc1ccc(NC(=O)c2ccc(CN3CCN(C)CC3)cc2)cc1Nc1nc(-c2cccnc2)cs1	72.5	–
COc1cc(C(=O)NC2CCN(C)CC2)ccc1Nc1ncc2c(n1)N(C1CCCC1)CCC(=O)N2C(C)C	–	20.9 µM (active)
CN(C)c1ccc(C(=C2C=CC(=[N+](C)C)C=C2)c2ccc(N(C)C)cc2)cc1	–	0.148 µM (active)
C=CC(=O)Nc1cccc(Oc2nc(Nc3ccc(N4CCN(C)CC4)cc3OC)ncc2Cl)c1	67.2	–
CC(C)C(C)C=CC(C)C1CCC2C3=CC=C4CC(O)CCC4(C)C3CCC21C (stereo not given)	95.5	–
COc1ccc(F)c(F)c1C(=O)c1cnc(NC2CCN(S(C)(=O)=O)CC2)nc1N	–	4.69 µM (active)
Cc1c(Cn2c(C)nc3c(C(=O)O)cc(N4CCOCC4)cc32)cccc1C(F)(F)F	72.6	–
O=C(O)C1=NC(C(=O)O)CC(C=CN2c3cc(O)c(OC4OC(CO)C(O)C(O)C4O)cc3CC2C(=O)O)=C1 (stereo not given)	115	–
COc1ccccc1OCC(O)COC(N)=O (stereo not given)	100	–
CN1C(C(=O)Nc2ccccn2)=C(O)c2sc(Cl)cc2S1(=O)=O	101	–
CC(C)(S)[C@@H](N)C(=O)O	95.1	–
CC(=O)O[C@@]12CO[C@H]1C[C@H](O)[C@@]1(C)C(=O)[C@H](O)C3=C(C)[C@@H](OC(=O)C(O)[C@@H](NC(=O)OC(C)(C)C)c4ccccc4)C[C@@](O)([C@@H](OC(=O)c4ccccc4)[C@@H]21)C3(C)C (stereo not given in full)	7.49	–
CCc1cccc2c3c([nH]c12)C(CC)(CC(=O)O)OCC3 (stereo not given)	101	–
COc1cc(Nc2c(C#N)cnc3cc(OCCCN4CCN(C)CC4)c(OC)cc23)c(Cl)cc1Cl	–	7.43 µM (active)
FC(F)(F)c1ccc(C=Cc2nc(COc3ccc(CCCCn4ccnn4)cc3)co2)cc1	–	2.35 µM (active)
O=C(O)c1ccc2c(c1)nc(Nc1cccc(Cl)c1)c1ccncc12	–	5.9 µM (active)
CCOc1cc(C(C)(C)C)ccc1C1=N[C@@](C)(c2ccc(Cl)cc2)[C@@](C)(c2ccc(Cl)cc2)N1C(=O)N1CCN(CC(=O)N2CCOCC2)CC1	104	–
CCC(=O)O[C@]1(C(=O)SCF)[C@H](C)C[C@H]2[C@@H]3C[C@H](F)C4=CC(=O)C=C[C@]4(C)[C@@]3(F)[C@@H](O)C[C@@]21C	81.1	–
Cn1cnc(=N)c2[nH]cnc21	–	7.43 µM (active)

SMILES	viability [%]	Potency
O=c1c(O)c(-c2ccc(O)c(O)c2)oc2cc(O)ccc12	91.2	–
COc1cc(Cl)cn2c(-c3cccc(NC4CNC4)n3)cnc12	95	–
CC(C)OC(=O)C(C(=O)OC(C)C)=C1SC=CS1	102	–
CC(N[C@H]1CCCC[C@H]1NC(=O)c1ccc(Cl)cc1)c1cccc2ccccc12 (stereo not given in full)	–	8.33 µM (active)
COCCOC(=O)C1=C(C)NC2=C(C(=O)CC(c3ccccc3OC)C2)C1c1cccc(O)c1 (stereo not given)	75.6	–
COCCn1c2c([n+](Cc3cnccn3)c1C)C(=O)c1ccccc1C2=O	–	0.132 µM (active)
Cc1ncc([N+](=O)[O-])n1CCO	108	–
O=C1C(CCC(O)c2ccc(F)cc2)C(c2ccc(O)cc2)N1c1ccc(F)cc1 (stereo not given)	108	–
COC(=O)C1=CO[C@@H](O)[C@@H]2C(CO)=CC[C@@H]12	86.4	–
CC(C)(O)CC[C@@H](O)[C@](C)(O)[C@H]1CC[C@@]2(O)C3=CC(=O)[C@@H]4C[C@@H](O)[C@@H](O)C[C@]4(C)[C@@H]3CC[C@]12C	102	–
Clc1ccc(C(Cn2ccnc2)OCc2c(Cl)cccc2Cl)c(Cl)c1 (stereo not given)	89.8	–
CN(C)C(=O)c1ccc(S(=O)(=O)c2ccc(NC(=O)[C@@](C)(O)C(F)(F)F)c(Cl)c2)cc1	–	11.8 µM (active)
CC1(C)Cc2c(sc(NC(=S)NC(=O)c3ccccc3)c2C(=O)O)CO1	86.9	–
C[C@H](NC(=O)Cc1cc(F)cc(F)c1)C(=O)N[C@H](C(=O)OC(C)(C)C)c1ccccc1	96.6	–
C=CC(=O)Nc1cc2c(Nc3ccc(F)c(Cl)c3)ncnc2cc1C#CC(C)(C)N1CCN(C)CC1	–	9.35 µM (active)
Cc1c(O)cccc1C(=O)N[C@@H](CSc1ccccc1)[C@H](O)CN1C[C@H]2CCCC[C@@H]2C[C@@H]1C(=O)NC(C)(C)C	98	–
Cc1cccc(-c2[nH]ncc2-c2ccc3ncccc3n2)n1	81.3	–
COc1ccc(C2CNC(=O)C2)cc1OC1CCCC1 (stereo not given)	112	–
CC(C)=CCCC(C)=CCCC(C)=CCCC(C)=CCCC(C)=CCCC(C)=CCCC(C)=CCCC(C)=CCCC(C)=CCO	94.5	–
COC(=O)N[C@H](C(=O)N1CCC[C@@H]1c1ncc(-c2ccc(-c3ccc(-c4cnc([C@@H]5CCCN5C(=O)[C@@H](NC(=O)OC)C(C)C)[nH]4)cc3)cc2)[nH]1)C(C)C	95	–
